# ERK AVP block = blocks ERK signaling stimulated by vasopressin; Potency, µM (top dose mostly 57.5 µM), without a hit: top-dose activity, negative = inhibition, usual class: inhibitors; HEK293-V1b, vasopressin-stimulated pERK AlphaScreen; 0.99% of 72,000 active; also: nearly all actives have a fitted effect of over 55% in size
#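 Overnight-seeded V1b-HEK293 cells in 1% FBS got compound, then vasopressin (25 nM final, 5 min, 37C), then lysis buffer. AlphaScreen detection of phospho-ERK; activity normalized to basal and full-stimulation controls.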
# HADH2 inh = HADH2 (human) dehydrogenase inhibition; Q99714; recombinant HADH2, NADH fluorescence, beta-hydroxybutyryl-CoA; Potency, µM (doses to about 57.1 µM), for the others: at the top dose activity change, negative = inhibition, hits mostly inhibitors; 3.4% of 73,000 active; also: nearly all actives have a fitted effect of over 60% in size
# Target sequence (Q99714 whole entry, looked up, one chain of several): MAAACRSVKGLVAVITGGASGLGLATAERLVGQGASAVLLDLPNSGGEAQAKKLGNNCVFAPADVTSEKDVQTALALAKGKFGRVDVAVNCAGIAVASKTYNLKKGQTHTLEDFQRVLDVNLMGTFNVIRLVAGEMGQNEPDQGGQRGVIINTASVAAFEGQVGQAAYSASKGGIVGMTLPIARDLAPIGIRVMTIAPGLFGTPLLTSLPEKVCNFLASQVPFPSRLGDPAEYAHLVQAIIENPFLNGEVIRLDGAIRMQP
#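 20 nM HADH2 + cpd, 15 min RT; add 1 mM NAD+/90 uM beta-hydroxybutyryl-CoA; kinetic fluorescence 360/450 nm, 4 min. Tris-HCl pH 9.0, 0.01% Tween-20.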
# Luciferase inh = inhibitors of firefly luciferase; P08659; Potency, µM (series often up to 57.1 µM), inactives show top-dose activity change, negative = inhibition, usual class: inhibitors; 2.2% of 72,000 active; AID 411; purified firefly luciferase, luminescence, 8 min; also: nearly all actives have a fitted effect of over 40% in size
#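 Inhibition of light generation by firefly luciferase from ATP and luciferin was profiled with concentration-response curves per sample, ATP held at 10 uM within the enzyme's linear range. Plates were read by luminescence after an 8-minute ambient incubation.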
# ALOX15 inhib = blocks human 15-lipoxygenase activity. Potency, µM (top dose mostly 57.1 µM), for inactives: at the highest dose activity change, negative = inhibition, most hits filed as inhibitors. purified 15hLO-1, xylenol orange hydroperoxide absorbance. 1.4% of 74,000 active; also: nearly all actives have a fitted effect of over 55% in size
#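 Readout: Fe(III)-xylenol orange absorbance, 573-to-405 nm ratio as reaction progress. Enzyme 40 nM purified human 15hLO-1, substrate 50 uM arachidonic acid, 6 min RT after 15 min compound preincubation; Hepes pH 7.5 buffer with Triton X-100.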
# HSD17B inh = HSD17B dehydrogenase inhibition; Q99714; recombinant HSD17B10, NADH fluorescence kinetic; Potency, µM (doses to about 57.1 µM), inactives show at the highest dose activity change, negative = inhibition, usual class: inhibitors; 7.6% of 75,000 active; AID 893;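 also: the protocol describes HADH2 (HSD17B10) and not the HSD17B4 of the title; nearly all actives have a fitted effect of over 70% in size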
#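 His-tagged E. coli-expressed HADH2 at 20 nM in 100 mM Tris-HCl pH 9.0 with 0.01 % Tween-20, preincubated 15 min with compound at room temperature. Reaction with 1 mM NAD+ and 90 uM beta-hydroxybutyryl coenzyme A; NADH fluorescence (360/450 nm) read kinetically over 4 min, last minus first point.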
# Bst PK mod = pyruvate kinase (B. stearothermophilus) modulation; purified pyruvate kinase, luminescence ATP production; ribose 5-phosphate activator present at AC10; Potency, µM; 1.2% of 51,000 active; in the data active = potency below about 11 µM; inconclusive = mostly about 12 µM to 25 µM;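 the screen sought inhibitors and activators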;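 also: scaled between full activation by ribose 5 phosphate and full inhibition by luteolin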
# The depositor's hits bear a star; i = inactive; ? = inconclusive; . = no result given; ! = repeats disagree; [ ] = another dose, or the depositor's remark. An excerpt weighted towards active compounds, which were near 11% of everything screened. Unless noted, calls follow the shape of the dose curve; as a rule, active = well fitted curve in the direction sought with a large enough effect; inconclusive = small, poorly fitted or top-dose-only effect, or another doubt; inactive = no such curve, though single readings can be large; an effect the other way counts as inactive or inconclusive. Unless noted, % is scaled to controls: 0 for no effect and ±100 for the full control effect; potency is read from the fitted curve at half-maximal effect.
SMILES,ERK AVP block,HADH2 inh,Luciferase inh,ALOX15 inhib,HSD17B inh,Bst PK mod
NCCc1nc(-c2nc(C(=O)O)cs2)cs1,-20%[11.5 µM],0%[11.4 µM],3%[11.4 µM],4%[11.4 µM],3%[11.4 µM],.
CCCc1nnc(NC(=O)c2c(O)c3cccc4c3n(c2=O)CCC4)s1,23%,18%,1%,1%,10µM*,>57
Cn1c(SC/C=C/c2ccccc2)nnc1-c1cccs1,-2%,-5%,-1%,-4%,-8%,>57
Cc1ccc2[nH]c(=O)c(CNC(C)(C)C)cc2c1,-14%,-25%,-4%,?,32µM*,.
Clc1ccc(Cl)c(Cl)c1Cl,-5%,-3%,.,-4%,1%,.
O=C(O)c1[nH]c2c([N+](=O)[O-])cc([N+](=O)[O-])cc2c1C(=O)O,8%[11.5 µM],3%[11.4 µM],1%[11.4 µM],-2%[11.4 µM],-4%[11.4 µM],.
N=C(N)S/C=C\C(=O)O,18%,5µM*,-4%,-12%[25.6 µM],-6%,.
COc1ccc(-c2nnc(-c3ccc(N(C)C)cc3)o2)cc1,6%,7.9µM*,-5%,0%,3.2µM*,>11
O=C(O)c1ccc(N2CCCCCC2)c(N2C(=O)c3ccccc3C2=O)c1,9%,-1%[11.4 µM],2%,-14%[11.4 µM],8%,.
Cn1cc(Cl)c(-c2nc3ccccc3[nH]2)n1,-4%,0%,25µM*,5%,-9%,i
Cc1ccc(C)c(S(=O)(=O)Nc2ccccc2C(=O)Nc2cc(C)on2)c1,7%,-188%,1%,-4%,25µM*,>57
CNC(=O)COC(=O)c1cc(F)c(F)cc1Cl,-17%,9%,3%,-1%,1%,i
O=C(O)c1c(-c2c3ccc(=O)cc-3oc3cc(O)ccc23)cc2ccccc2c1-c1ccccc1,-3%[11.5 µM],3%[11.4 µM],2%[11.4 µM],13%[11.4 µM],3%[11.4 µM],.
O=C1C2=CC[C@H]3C(=O)N(C4CCCCC4)C(=O)[C@@H]3[C@@H]2[C@H](O)[C@@H]2O[C@H]12,-6%[11.5 µM],-20%[11.4 µM],0%[11.4 µM],-19%[11.4 µM],-4%[11.4 µM],.
CC(C)=C[C@H]1[C@@H](COC(=O)c2cc3c(cc2Cl)OCO3)C1(C)C,47%[11.5 µM],7%[11.4 µM],3%[11.4 µM],-8%[11.4 µM],1%[11.4 µM],.
CC(=O)NCCNc1ncnc2ccc(-c3ccoc3)cc12,-3%,?,4%[2.29 µM],-1%,25µM*,.
O=C(c1ccncc1)N1CCC[C@@]2(CCN(Cc3ccncc3)C2)C1,13%,6%,0%[11.4 µM],1%,0%,.
O=c1oc2ccccc2c2oc3cc(O)c(O)cc3c12,-22%,.,.,.,25µM*,.
CN(C)S(=O)(=O)c1nc(Cl)c2[nH]cnc2n1,-26%[11.5 µM],9%[11.4 µM],3%[11.4 µM],-2%[11.4 µM],1%[11.4 µM],.
OC(c1ccc2c(c1)OCO2)c1nccc2ccccc12 (stereo not given),-3%,-6%,6%,1%,2%,.
Cc1nc2ccc(F)cc2cc1C(=O)NCc1ccco1,-27%,-6%,2%,7%,4%,>57
Cc1noc(C)c1C(=O)OCC(=O)c1c[nH]c2ccccc12,1%,-1%,16µM*,-15%,5%,.
COc1cccc(N2CC(O)=C(c3nc4ccccc4c(=O)[nH]3)C2=N)c1,-22%,3%,-6%,-4%,25µM*,2.9*
CC12CCC(C(=O)n3c1nc1ccccc13)C2(C)C (stereo not given),2%,5%,0%,7%,7%,>57
Oc1c([C@H](Nc2ccccn2)c2ccccc2)ccc2cccnc12,-11%[11.5 µM],?,2%[11.4 µM],-15%[11.4 µM],5%[11.4 µM],.
SMILES,ERK AVP block,HADH2 inh,Luciferase inh,ALOX15 inhib,HSD17B inh,Bst PK mod
CCCCOc1ccc(C(=O)Nc2cccc(C)n2)cc1,26%,-6%,13µM*,-15%,?,i
CCOC(=O)c1c(C)[nH]c(C=Nc2ccccc2)c1O,-5%,-9%,-1%,5µM*,-11%,>57
CCOC(=O)c1ccccc1NC1OC(=O)c2ccccc21 (stereo not given),-13%,?,1%,2%,25µM*,>57
CCOC(=O)c1c(NC(=O)c2cccs2)sc2c1CCC2,6%,-9%,0%,8%,32µM*,.
Cc1nc(Nc2nc(-c3ccccc3)cc(=O)[nH]2)nc2ccccc12,?,?,10µM*,-13%,-7%,5.1*
CC(C)OC(=O)C[C@H](NC(=O)OC(C)(C)C)c1ccccc1,3%[11.5 µM],-1%[11.4 µM],1%[11.4 µM],4%[11.4 µM],2%[11.4 µM],.
C=CC[C@@H]1C=C[C@H](O/N=C\[C@@H](C)[C@H](OCc2ccccc2)C(C)C)[C@H](CO)O1,17%[11.5 µM],2%[11.4 µM],3%[11.4 µM],-1%[11.4 µM],-1%[11.4 µM],.
CCCn1c(C)nc2c(NCCOC)nc(C)nc21,-5%,3%,.,-15%,4%,.
COc1ccc(-c2cc(=O)c3c(O)cc(O)c(-c4cc(-c5cc(=O)c6c(O)cc(O)cc6o5)ccc4OC)c3o2)cc1,-30%,.,.,-8%,?,.
CC(C)(C)N1C(=O)[C@H]2[C@H]3[C@H](O)[C@H](O)C/C(=N/OCc4ccccc4)[C@H]3CC[C@@H]2C1=O,7%[11.5 µM],0%[11.4 µM],2%[11.4 µM],0%[11.4 µM],4%[11.4 µM],.
COc1ccc(C(=O)N2CCC3(CC2)CN(c2cccc(-c4ccccc4)c2)C3)cc1,?,-11%,1%[11.4 µM],-8%,?,.
CCN1CC=C2C(C#N)=C(N)C(C#N)(C#N)C(CCc3ccccc3)C2C1 (stereo not given),-16%,32µM*,-1%,?,25µM*,>57
Cc1cc(C)c2c(n1)nn1c(NCCCn3ccnc3)cc(C)nc21,4%,?,1%,14%,25µM*,>57
O=C1C(=O)c2ccccc2C(O)=C1Cc1ccccc1,19%[11.5 µM],7%[11.4 µM],-1%[11.4 µM],3%[11.4 µM],6%[11.4 µM],.
Cc1cccc(-n2c(=O)[nH]c3c(C(N)=O)nc(C(C)C)nc32)c1,-22%,13µM*,4%,-4%,25µM*,>57
CCOC(=O)C1=C(CS(=O)(=O)c2ccc(F)c(C)c2)NC(=O)NC1c1ccc(O)c(O)c1 (stereo not given),25µM*,?,-5%,?,?,.
CCCCCCN(CCCCCC)C(=O)Cc1c(-c2ccc(F)cc2)[nH]c2ccccc12,1%,32µM*,2%,-24%[25.6 µM],32µM*,.
Cc1cc(C)c2c(N)c(C(=O)Nc3nccs3)sc2n1,10%,65%,0.5µM*,-12%,25µM*,.
CN(C)c1ccc(/C=N/n2ncc3ccccc32)cc1,22%,?,4µM*,-2%,32µM*,1.9*
COC(=O)c1ccc(C(=O)OC)c(NC(=O)CCC(=O)O)c1,-6%,11%,-3%,10%,25µM*,.
CCCC1(C(=O)OC)C=C2C(=C(C)C(=O)C2C)CN1 (stereo not given),29%,-6%,.,.,?,.

# Compound activity: PubChem, National Center for Advancing Translational Sciences (NCATS)
